Test results reported in the supplement of paper PMC11732987, “Enantioselective OTUD7B fragment discovery through chemoproteomics screening and high-throughput optimisation” (Communications Chemistry, 2025).

What was measured:
Assay in all cases: log2 ratio of Biotin-Ahx-Ub-VS probe labelling (fragment/DMSO); higher = less target engagement (more negative = stronger competition), active = hit call of the paper (q ≤ 0.05, log2 ratio ≤ -1)
Settings in all cases: compound concentration: 200 uM; treatment time: 3 h
[1] = target: T1, USP19 (UniProt O94966)
T1 sequence (whole entry): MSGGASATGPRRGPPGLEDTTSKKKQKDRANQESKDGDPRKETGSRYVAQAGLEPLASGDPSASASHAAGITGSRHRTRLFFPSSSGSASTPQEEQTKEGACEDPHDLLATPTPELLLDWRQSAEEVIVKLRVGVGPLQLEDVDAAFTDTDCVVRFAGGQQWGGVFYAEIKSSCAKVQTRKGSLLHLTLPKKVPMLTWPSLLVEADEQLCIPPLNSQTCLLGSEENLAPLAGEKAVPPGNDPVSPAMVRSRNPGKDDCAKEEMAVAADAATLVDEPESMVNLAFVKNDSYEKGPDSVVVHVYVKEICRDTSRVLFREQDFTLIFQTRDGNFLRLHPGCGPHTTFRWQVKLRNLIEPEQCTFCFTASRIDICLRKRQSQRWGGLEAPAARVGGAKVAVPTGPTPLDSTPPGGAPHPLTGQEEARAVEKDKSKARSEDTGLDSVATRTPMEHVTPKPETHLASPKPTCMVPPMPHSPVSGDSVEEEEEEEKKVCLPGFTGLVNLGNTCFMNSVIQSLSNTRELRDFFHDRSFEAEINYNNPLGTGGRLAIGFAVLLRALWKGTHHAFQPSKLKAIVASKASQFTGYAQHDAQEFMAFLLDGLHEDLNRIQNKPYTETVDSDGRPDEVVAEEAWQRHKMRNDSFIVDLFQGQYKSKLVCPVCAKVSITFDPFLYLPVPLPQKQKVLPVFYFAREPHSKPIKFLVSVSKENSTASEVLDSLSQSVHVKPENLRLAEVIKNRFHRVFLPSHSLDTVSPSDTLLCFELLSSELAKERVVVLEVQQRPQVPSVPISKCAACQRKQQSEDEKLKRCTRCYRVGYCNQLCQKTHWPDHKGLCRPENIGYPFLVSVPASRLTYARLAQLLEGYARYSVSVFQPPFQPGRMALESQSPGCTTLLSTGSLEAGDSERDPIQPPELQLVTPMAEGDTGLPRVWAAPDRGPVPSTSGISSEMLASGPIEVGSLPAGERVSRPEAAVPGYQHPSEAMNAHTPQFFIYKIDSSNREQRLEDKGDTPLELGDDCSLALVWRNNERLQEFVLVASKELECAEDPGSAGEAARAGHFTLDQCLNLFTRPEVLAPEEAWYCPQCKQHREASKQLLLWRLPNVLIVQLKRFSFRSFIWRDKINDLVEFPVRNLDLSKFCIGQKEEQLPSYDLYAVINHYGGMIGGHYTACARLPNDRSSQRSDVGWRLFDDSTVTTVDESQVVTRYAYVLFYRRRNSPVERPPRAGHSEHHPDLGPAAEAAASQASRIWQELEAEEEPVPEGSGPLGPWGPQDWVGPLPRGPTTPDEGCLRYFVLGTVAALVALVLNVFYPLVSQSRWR
Method in brief: (§1)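 Each value is an average log2 ratio of fragment to vehicle, tested by unpaired t-test. The underlying Spectronaut label-free quantities were global-median-normalised, and only proteins with ≥2 unique peptides were included. Triplicate HEK293T lysate samples (495 µg) were exposed to fragment at 200 µM or vehicle for 3 h, then to Biotin-Ahx-Ub-VS at 0.5 µM final for 1 h, before NeutrAvidin enrichment of labelled DUBs, LysC and trypsin digestion, and diaPASEF LC-MS/MS.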

[2] = target: T2, USP22 (UniProt Q9UPT9)
T2 sequence (whole entry): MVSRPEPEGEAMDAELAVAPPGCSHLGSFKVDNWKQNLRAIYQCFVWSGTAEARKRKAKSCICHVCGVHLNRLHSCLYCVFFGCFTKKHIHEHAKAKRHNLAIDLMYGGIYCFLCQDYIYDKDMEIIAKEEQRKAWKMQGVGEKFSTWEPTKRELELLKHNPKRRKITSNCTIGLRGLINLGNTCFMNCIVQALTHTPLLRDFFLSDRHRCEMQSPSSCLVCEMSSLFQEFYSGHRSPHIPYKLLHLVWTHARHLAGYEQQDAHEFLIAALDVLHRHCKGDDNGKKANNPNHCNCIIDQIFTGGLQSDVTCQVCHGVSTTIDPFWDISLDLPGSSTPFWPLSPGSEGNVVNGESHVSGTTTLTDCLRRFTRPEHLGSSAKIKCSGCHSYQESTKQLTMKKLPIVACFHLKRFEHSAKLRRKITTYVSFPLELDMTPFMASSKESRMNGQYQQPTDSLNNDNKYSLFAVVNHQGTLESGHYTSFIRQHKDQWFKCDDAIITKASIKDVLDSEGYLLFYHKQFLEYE
Method in brief: as §1

[3] = target: USP24 (UniProt Q9UPU5)
Chain of USP24 (Q9UPU5 whole entry): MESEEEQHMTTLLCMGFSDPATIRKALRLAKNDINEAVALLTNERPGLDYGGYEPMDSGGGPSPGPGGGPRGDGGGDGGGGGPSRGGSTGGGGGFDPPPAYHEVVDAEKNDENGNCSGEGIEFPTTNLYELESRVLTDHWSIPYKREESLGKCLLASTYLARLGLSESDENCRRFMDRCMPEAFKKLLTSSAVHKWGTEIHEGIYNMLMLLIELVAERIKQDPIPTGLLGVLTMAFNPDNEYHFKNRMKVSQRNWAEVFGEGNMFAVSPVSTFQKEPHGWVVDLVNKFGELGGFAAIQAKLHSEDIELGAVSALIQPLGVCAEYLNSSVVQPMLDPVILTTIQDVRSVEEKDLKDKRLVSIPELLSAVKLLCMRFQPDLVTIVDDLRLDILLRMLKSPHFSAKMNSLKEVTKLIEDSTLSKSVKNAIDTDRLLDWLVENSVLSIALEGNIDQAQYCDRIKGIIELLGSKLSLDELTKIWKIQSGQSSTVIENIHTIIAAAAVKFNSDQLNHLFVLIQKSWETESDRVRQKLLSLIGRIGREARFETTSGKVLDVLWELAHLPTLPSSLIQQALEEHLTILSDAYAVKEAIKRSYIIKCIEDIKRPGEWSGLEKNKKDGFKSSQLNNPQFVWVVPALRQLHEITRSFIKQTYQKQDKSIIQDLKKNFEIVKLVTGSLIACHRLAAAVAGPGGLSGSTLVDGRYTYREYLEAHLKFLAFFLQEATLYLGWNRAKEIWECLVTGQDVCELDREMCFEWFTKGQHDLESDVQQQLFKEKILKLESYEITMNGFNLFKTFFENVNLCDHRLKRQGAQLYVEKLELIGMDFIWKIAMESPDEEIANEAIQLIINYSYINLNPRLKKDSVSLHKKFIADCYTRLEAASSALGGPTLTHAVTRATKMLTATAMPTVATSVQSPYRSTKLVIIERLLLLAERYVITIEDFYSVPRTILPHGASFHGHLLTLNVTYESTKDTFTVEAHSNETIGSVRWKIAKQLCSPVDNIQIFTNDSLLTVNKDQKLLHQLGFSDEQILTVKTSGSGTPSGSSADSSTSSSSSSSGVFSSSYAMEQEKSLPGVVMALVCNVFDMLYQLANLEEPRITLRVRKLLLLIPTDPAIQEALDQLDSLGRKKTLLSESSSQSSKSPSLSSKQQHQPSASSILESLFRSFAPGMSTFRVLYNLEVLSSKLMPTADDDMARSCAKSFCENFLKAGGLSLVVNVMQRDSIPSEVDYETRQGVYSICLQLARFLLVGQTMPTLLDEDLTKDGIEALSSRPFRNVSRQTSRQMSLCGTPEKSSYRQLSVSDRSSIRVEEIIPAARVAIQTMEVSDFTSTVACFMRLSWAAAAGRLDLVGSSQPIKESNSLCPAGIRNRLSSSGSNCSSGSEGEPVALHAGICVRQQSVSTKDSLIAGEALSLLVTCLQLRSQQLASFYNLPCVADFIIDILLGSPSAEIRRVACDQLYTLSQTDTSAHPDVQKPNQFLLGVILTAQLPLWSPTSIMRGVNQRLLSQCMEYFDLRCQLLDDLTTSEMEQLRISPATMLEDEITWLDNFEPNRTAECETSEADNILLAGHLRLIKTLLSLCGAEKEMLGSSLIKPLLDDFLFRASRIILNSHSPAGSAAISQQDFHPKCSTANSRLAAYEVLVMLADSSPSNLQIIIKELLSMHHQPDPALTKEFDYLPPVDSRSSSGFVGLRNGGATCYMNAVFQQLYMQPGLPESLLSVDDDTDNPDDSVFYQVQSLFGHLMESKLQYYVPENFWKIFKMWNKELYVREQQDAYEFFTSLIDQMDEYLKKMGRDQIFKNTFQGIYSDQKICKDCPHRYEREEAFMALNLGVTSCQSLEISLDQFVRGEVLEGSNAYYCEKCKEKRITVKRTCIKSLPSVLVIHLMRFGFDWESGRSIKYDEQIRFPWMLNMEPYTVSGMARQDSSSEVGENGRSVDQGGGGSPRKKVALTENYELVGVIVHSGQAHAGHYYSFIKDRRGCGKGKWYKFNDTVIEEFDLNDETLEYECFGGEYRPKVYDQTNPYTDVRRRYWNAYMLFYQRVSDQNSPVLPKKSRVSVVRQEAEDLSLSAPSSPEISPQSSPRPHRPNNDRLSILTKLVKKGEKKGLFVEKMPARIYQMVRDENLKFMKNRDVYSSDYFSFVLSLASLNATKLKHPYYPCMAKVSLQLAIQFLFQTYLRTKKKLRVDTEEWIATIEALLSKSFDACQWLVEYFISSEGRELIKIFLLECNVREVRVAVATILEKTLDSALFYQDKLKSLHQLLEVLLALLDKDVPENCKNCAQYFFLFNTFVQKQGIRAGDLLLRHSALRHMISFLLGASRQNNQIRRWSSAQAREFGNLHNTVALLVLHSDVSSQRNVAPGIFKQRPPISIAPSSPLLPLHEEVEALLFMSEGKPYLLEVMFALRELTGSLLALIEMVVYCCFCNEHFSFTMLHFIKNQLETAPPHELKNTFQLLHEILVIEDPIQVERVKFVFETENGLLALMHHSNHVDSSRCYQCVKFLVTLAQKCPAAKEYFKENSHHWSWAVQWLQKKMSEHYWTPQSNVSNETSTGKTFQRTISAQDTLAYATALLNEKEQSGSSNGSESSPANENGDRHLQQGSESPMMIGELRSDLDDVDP
Method in brief: as §1

[4] = target: T3, USP25 (UniProt Q9UHP3)
T3 sequence (whole entry): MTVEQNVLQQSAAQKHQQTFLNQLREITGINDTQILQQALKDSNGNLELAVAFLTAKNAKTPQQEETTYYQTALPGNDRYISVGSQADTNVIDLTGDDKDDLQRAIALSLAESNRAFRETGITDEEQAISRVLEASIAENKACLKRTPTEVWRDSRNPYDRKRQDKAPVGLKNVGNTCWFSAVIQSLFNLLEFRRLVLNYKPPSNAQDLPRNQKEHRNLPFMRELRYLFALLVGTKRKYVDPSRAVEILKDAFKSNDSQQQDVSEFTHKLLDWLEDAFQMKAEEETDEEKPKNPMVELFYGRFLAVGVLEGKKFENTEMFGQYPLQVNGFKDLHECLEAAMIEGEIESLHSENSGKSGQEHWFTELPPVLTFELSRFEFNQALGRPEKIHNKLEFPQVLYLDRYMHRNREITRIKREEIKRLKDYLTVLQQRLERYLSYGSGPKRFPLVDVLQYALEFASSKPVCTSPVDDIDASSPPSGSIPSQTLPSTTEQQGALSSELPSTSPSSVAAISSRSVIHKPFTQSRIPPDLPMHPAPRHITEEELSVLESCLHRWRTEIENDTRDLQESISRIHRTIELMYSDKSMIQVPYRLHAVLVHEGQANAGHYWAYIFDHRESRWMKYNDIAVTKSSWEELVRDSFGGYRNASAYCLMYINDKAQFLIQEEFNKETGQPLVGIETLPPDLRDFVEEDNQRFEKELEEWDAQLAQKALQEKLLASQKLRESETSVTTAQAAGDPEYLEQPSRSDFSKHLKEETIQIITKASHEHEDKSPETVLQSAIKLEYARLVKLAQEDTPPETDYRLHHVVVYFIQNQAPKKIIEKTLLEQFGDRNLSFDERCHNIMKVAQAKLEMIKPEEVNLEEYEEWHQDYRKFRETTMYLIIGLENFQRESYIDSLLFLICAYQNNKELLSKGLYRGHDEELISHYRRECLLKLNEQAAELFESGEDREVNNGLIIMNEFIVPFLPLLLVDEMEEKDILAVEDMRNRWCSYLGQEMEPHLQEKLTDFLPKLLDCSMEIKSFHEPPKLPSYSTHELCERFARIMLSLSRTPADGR
Method in brief: as §1

[5] = target: T4, USP28 (UniProt Q96RU2)
T4 sequence (whole entry): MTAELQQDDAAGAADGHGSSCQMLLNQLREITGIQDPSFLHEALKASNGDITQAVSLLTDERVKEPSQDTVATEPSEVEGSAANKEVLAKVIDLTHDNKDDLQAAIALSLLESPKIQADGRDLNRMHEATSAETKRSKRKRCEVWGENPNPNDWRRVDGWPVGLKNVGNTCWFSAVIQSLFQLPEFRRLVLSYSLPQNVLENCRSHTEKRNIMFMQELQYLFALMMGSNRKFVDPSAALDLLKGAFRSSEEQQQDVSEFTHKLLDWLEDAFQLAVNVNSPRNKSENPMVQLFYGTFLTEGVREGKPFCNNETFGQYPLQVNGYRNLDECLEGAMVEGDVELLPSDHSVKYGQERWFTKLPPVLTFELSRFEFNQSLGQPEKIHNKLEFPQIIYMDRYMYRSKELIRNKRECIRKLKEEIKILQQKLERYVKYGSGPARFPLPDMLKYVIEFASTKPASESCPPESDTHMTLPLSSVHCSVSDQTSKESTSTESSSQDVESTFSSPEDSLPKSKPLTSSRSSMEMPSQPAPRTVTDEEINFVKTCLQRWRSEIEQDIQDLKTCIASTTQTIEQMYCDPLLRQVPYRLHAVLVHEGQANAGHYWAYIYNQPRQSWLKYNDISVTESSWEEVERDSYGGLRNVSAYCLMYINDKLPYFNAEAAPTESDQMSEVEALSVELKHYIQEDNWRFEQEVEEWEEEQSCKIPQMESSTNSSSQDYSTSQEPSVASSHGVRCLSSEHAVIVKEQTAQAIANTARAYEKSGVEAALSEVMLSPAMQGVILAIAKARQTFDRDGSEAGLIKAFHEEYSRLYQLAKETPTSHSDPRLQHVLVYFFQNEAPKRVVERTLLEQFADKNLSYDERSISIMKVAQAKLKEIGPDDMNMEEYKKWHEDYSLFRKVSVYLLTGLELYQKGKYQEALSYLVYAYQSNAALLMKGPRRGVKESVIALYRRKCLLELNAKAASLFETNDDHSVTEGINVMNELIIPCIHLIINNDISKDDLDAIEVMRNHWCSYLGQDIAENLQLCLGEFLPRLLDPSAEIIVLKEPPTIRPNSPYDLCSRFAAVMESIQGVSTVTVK
Method in brief: as §1

Measured: log2 ratio of Biotin-Ahx-Ub-VS probe labelling

Cc1noc(C)c1CNC(=O)CCl
inactive: [1] -0.666 | [2] -0.912 | [3] -0.8 | [4] -0.554 | [5] -0.971
